From PubChem BioAssay AID1220 (Sanford-Burnham Center for Chemical Genomics, 2008) come the findings set out here.

Out of some 190,000 compounds screened, about 1,300 (0.68%) were called active. The list comes from a sample in which actives are over-represented; it also holds similar structures and randomly drawn compounds. Unmarked numbers belong to inactive results. Rule as the data show it: active = inhibition above about 50%; inactive = the rest.

Mannose-6-phosphate isomerase (Homo sapiens), sequence (P34949 whole entry, looked up): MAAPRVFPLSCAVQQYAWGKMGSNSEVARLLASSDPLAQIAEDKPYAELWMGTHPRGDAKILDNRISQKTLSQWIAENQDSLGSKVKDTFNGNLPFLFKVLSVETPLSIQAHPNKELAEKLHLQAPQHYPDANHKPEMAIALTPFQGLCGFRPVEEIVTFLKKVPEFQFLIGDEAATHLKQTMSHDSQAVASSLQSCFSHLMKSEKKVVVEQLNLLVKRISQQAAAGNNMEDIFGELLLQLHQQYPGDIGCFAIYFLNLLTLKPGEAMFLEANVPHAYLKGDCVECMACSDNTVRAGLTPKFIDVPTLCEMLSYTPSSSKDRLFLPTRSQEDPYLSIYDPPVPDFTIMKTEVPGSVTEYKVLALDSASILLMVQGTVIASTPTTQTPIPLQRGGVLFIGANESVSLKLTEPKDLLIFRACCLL

This test addresses Mannose-6-phosphate isomerase (Homo sapiens) (UniProt P34949). The test can be described thus: MPI inhibition at elevated mannose 6-phosphate – biochemical, fluorescence intensity, high mannose 6-phosphate, primary screen (AID 1220). The following applies: recombinant PMI enzyme, coupled fluorescence intensity; at 20 µM; active compounds read high.
For the compound `Cc1nn(-c2ccccc2)c2c1C1(C(=O)N(C(C)C)c3ccccc31)C(C#N)=C(N)O2` (configuration not stated), the inhibition is 24.1%. As to `Cc1cc(C(F)F)n2nc(C(=O)Nc3ccccc3Br)nc2n1`, the inhibition was -3.5%. As for `Cc1nc(-c2ccncc2)sc1C(=O)Nc1ccc(Cl)cc1`, the inhibition was 6.1%. Consider `CC1=C(C(=O)Nc2ccccc2)C(c2ccccc2[N+](=O)[O-])NC(=O)N1` (configuration not stated), for which the inhibition is 53.3% (active). The figure for `CCCC(=O)Nc1ccc(S(=O)(=O)Nc2cc(C)nc(C)n2)cc1` is 4.9%; for `Cn1ccnc1C(O)c1ccccc1` (configuration not stated) it is 15.2%; for `CCOC(=O)c1ccc(NC(=O)C(C)N2C(=O)c3ccccc3C2=O)cc1` (configuration not stated) it is 5%. In the case of `O=C(O)C1Sc2[nH]c(=O)sc2C2c3cc(Cl)ccc3OC(=O)C12` (configuration not stated), the inhibition was 63.5% (active). With `COc1ccc(C(=O)Nc2ccc3c(c2)OCCO3)cc1`, the inhibition is -6.5%. Then `O=C1c2ccccc2C(=O)c2c1ncn2-c1ccccc1`, with 59.1% (active); and `COc1ccc(CCC(=O)N2c3ccccc3CC2C)cc1` (configuration not stated), with 14.3%; and `Cc1ccc2cc(CN(Cc3ccccc3)Cc3nnnn3C3CCCC3)c(=O)[nH]c2c1`, with 5.3%. Then `CCCCNC(=O)c1ccc(N2CCC3(CC2)OCCO3)c([N+](=O)[O-])c1`, with 2.4%. In the case of `Cc1cc(CNC(=O)COc2ccccc2F)c2ccccc2n1`, the inhibition is -0.4%. The figure for `c1ccc2sc(N3CCOCC3)nc2c1` is -4.3%. For the compound `CC(c1ccco1)N(C(=O)c1ccc(C(F)(F)F)cc1)c1ccccn1` (configuration not stated), the inhibition is 8.9%. For `O=C(O)c1ccc(NC2=C/C(=N/S(=O)(=O)c3ccccc3)c3ccccc3C2=O)cc1`, the inhibition is -34.1%.

On to `COc1ccc(/C=C/C(=O)c2ccc(OC)cc2OC)c(OC)c1`, for which the inhibition was 9.4%. For `COc1ccccc1N1CCN(Cc2cc(Br)c(O)c3ncccc23)CC1`, the inhibition is 43.7%. Then `COC(=O)CS(=O)(=O)c1cc([N+](=O)[O-])ccc1NC(=O)OC`, with 13.9%; and `CC(=O)c1ccc(N(C)C)c2c(N(C)C)cccc12`, with 38.5%. As to `COc1ccccc1N1CCN(c2cnccn2)CC1`, the inhibition was 5.8%. Then `CC1CCN(S(=O)(=O)c2ccc(C(=O)OCc3ccc4c(c3)OCO4)cc2)CC1`, with -5.5%.

In the case of `CCOCCn1c(=NC(=O)/C=C/c2ccccc2Cl)sc2cc(NC(C)=O)ccc21`, the inhibition is 2.9%. The figure for `O=C(O)CCc1ccc(-c2cccs2)n1CCc1ccccc1` is 3.8%. Then `O=C(Nc1ccc2nsnc2c1)N1CCCCC1`, with 24.1%; and `CC(=O)Nc1ccc(C2(O)COc3ccccc3O2)cc1` (configuration not stated), with -2%; and `COC(=O)C1=C(C)N(Cc2ccco2)C(=O)/C1=C\c1ccc([N+](=O)[O-])cc1`, with -22%.

In the case of `O=C1C=C(Nc2ccc(Cl)cc2)CC(c2ccco2)C1` (configuration not stated), the inhibition was 5.8%. For the compound `CCc1[nH]c(=O)[nH]c1C(C)S(=O)(=O)c1ccc(C)cc1` (configuration not stated), the inhibition was 70.3% (active).

As to `Cc1ccc(NC2=C/C(=N/S(=O)(=O)c3cccs3)c3ccccc3C2=O)cc1`, the inhibition was 47.9%. In the case of `O=C(N/N=C/c1ccc(Br)o1)c1ccc2c(c1)OCCO2`, the inhibition was 0%. The figure for `O=C(Cc1ccc(F)cc1)N/N=C/c1ccccn1` is 16.5%; for `COc1cc(-c2nc3ccccn3c2/N=C/c2ccccc2)ccc1O` it is 14.6%; for `CC(=O)c1ccc2c3c(cccc13)CC2` it is 6%.

For `O=C(NCCN1CCCCC1)c1cc(OCC(F)(F)F)ccc1OCC(F)(F)F`, the inhibition was 7.9%. The figure for `O=C(Nc1ccccc1)c1cc2c(=O)c3ccccc3oc2nc1C(F)(F)F` is 4.4%; for `Fc1ccc2nc(C3CCCCN3Cc3nc(CC4CC4)no3)[nH]c2c1` (configuration not stated) it is 53.6% (active). The figure for `COc1ccc(/C=N\n2nnc3ccccc32)cc1` is -4.2%. The figure for `COc1ccc(Nc2nc(N)nc(CSc3nncn3C)n2)cc1` is 4.9%; for `CCN(CC)CCCNC1=C(Cl)C(=O)c2ccccc2C1=O` it is 58.1% (active).

Consider `Cc1ccc2cccc(OC(=O)c3ccc4c(c3)OCCO4)c2n1`, for which the inhibition was 54% (active). The figure for `Cc1cc(-c2ccccc2)nc(N(C)C)c1S(C)(=O)=O` is 2%; for `CCOc1ncccc1C(=O)OCC(=O)c1cc(C)n(Cc2ccco2)c1C` it is 12.1%; for `Cc1ccc(S(=O)(=O)N2CCCCC2)cc1NC(=O)COC(=O)C1CC2C=CC1C2` (configuration not stated) it is 11%.

For the compound `CCN(CC)c1nc(N)c2c(N)nc3c(c2c1C#N)CC(c1ccccc1)O3` (configuration not stated), the inhibition is 31.2%. The figure for `NC(=O)C1=C[C@@H](c2ccc(Br)cc2)C[C@@H](OCc2ccc(CO)cc2)O1` is 27.4%. The figure for `Cc1ccc(-c2cn3c(n2)SCC3)cc1` is 1%; for `CCCC(=O)Nc1nc2ccc(OC)cc2s1` it is 7.2%; for `O=C(O)/C=C/C(=O)Nc1ccc2nccnc2c1` it is 56.2% (active). The figure for `COc1cccc(OC)c1C(=O)Oc1ccc2c(c1)O/C(=C\c1ccncc1)C2=O` is 7.7%; for `O=C(O)C1CC=CCC1C(=O)NCCc1csc(-c2ccccc2)n1` (configuration not stated) it is -17.1%.

In the case of `O=c1c2ccccc2sn1-c1cc(S(=O)(=O)N2CCOCC2)ccc1N1CCOCC1`, the inhibition was 96.3% (active).

With `CCCN1CCN(c2nc3c([nH]2)c(=N)ncn3CC(O)CO)CC1` (configuration not stated), the inhibition was 2.5%.

Turning to `COc1cc(/C=N/NC(=O)[C@H](Cc2c[nH]c3ccccc23)NC(=O)OCC(C)C)cc([N+](=O)[O-])c1O`, the inhibition was 14.5%.

For `CCCSc1nc2c3c(sc2c(=O)[nH]1)CC(C)(CC)OC3` (configuration not stated), the inhibition is 4.6%. Then `C=CCSc1nnc(-c2ccc([N+](=O)[O-])cc2)o1`, with -2.9%; and `CCN(CC)c1ccc(C=Nc2ccc(C)cc2)c(O)c1`, with 57% (active); and `CCC(C)NS(=O)(=O)c1ccc(F)c(C(=O)Nc2c(F)cc(F)cc2Br)c1` (configuration not stated), with -19.4%. In the case of `Clc1ccc(CCNc2nc3ccccc3s2)cc1`, the inhibition is 1.2%. Then `Oc1ccc(NCc2ccccc2OCc2ccccc2)cc1`, with 47.7%; and `CCOC(=O)Cc1csc(SCn2nnc3ccccc3c2=O)n1`, with -0.1%.
